Compound activity as filed in PubChem BioAssay.
Beta cell apopt – blocks beta cell apoptosis. 0.8% of 300,000 active. AID 435005. protection from apoptosis, % (no concentration beside the values). INS-1E cytokine-induced death, ATP luminescence, 48 h; percent of positive-control rescue, neutral wells zero;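 active = Every replicate reaches about 75%, or at least half do and their mean reaches it too, limit read from the data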;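 note: higher means more ATP so stronger rescue from cytokine killing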
Jurkat NFkB inh – lowers PMA/ionomycin-induced NF-kB signal in Jurkat cells | 0.53% of 330,000 active | PMA/ionomycin-induced NF-kB luciferase reporter, luminescence | inhibition, % at 4 µM; in the data active = inhibition above about 50%
Calb FLC – affects C. albicans growth with fluconazole. C. albicans CaCi-2 (fluconazole-resistant clinical isolate) + fluconazole, Alamar Blue growth, 48 h. growth inhibition, % (no concentration beside the values). 0.57% of 300,000 active;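 active = growth inhibition above about 58% in most replicates, limit read from the data, passing the limit was not always enough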;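 note: all wells also contain fluconazole at 8 µg/ml as a sub-toxic cotreatment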
Shn3 3UTR inh – Schnurri-3 reporter inhibition in Clone20 osteoblasts; 0.52% of 360,000 active; inhibition, % at 12.5 µM; Clone20 osteoblast Shn3 3'UTR firefly luciferase, 24 h; AID 588674;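 active = mean inhibition of at least 75% with every replicate also reaching 75%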
697 NFkB inh – lowers PMA/ionomycin-induced NF-kB signal in 697 B cells; inhibition, % at 4 µM; 697 B-cell NF-kB luciferase reporter, 16 h; AID 435022; 0.33% of 330,000 active; in the data active = inhibition above about 35%
Numbers stand for hits; – = inactive; ? = inconclusive; · = no result given. Most compounds without a hit are left out; they make up all but 2% or so of the library.

SMILES	Beta cell apopt	Jurkat NFkB inh	Calb FLC	Shn3 3UTR inh	697 NFkB inh
COc1ccc(OC)c(NC(=S)N2CCN(C(=O)C3CCCO3)CC2)c1 (configuration not stated)	–	–	–	–	–
O=[N+]([O-])c1cc(S(=O)(=O)C(F)(F)F)ccc1Sc1nc2ccccc2s1	–	–	111	98	–
CCC(C(=O)NC1CCCCCC1)c1ccccc1 (configuration not stated)	–	–	–	–	–
Cc1nc2ccccc2cc1OCc1ccc(Cl)cc1	109	–	–	–	–
O=C(Nc1cc2c3c(c1)C1CCCC1CN3CC1CCCC21)c1ccccc1 (configuration not stated)	–	–	88.8	–	–
CCOC(=O)c1c2c(n(Cc3ccccc3)c1C)C(=O)C(=O)c1ccccc1-2	·	·	·	89	·
O=S(=O)(c1ccc(Cl)cc1)N1CCN(c2ncnc3sccc23)CC1	83	–	·	–	–
Nc1nnc(SCC(=O)Nc2ccc(N3CCOCC3)cc2)s1	·	–	–	91	–
Cc1cc(O)c(C(C)C)cc1N=Cc1ccc([N+](=O)[O-])cc1	·	·	·	–	·
O=c1c(Br)c(Br)cnn1-c1ccccc1	·	·	·	98	·
CCC(=O)NC(c1ccc(C)cc1)c1cc(Cl)c2cccnc2c1O (configuration not stated)	88	–	·	–	–
O=C(NNC(=S)NC1CCCCC1)c1sc2ccccc2c1Cl	–	–	–	–	–
C[C@@H](C[C@@H](O)[C@H](O)C(C)(C)O)[C@@H]1CC[C@]2(C)C3=CC[C@H]4C(C)(C)C(=O)CC[C@]4(C)[C@H]3CC[C@@]12C	·	–	–	92	–
CCOC(=O)C1=CC[C@@H](c2ccccc2)N(S(=O)(=O)c2ccc(C)cc2)[C@H]1C#N	·	·	·	–	·
O=C(O)CCn1nnc(-c2cccs2)n1	–	–	–	–	–
COc1c(CC=C(C)C)cc(C2CC(=O)c3c(O)cc(O)cc3O2)cc1CC=C(C)C (configuration not stated)	108	–	–	90	–
Cc1cccnc1NC(=O)CNC(=O)c1cccs1	–	–	–	–	–
NC(=S)N/N=C/c1ncc(C(F)(F)F)cc1Cl	–	–	–	91	–
Cn1c(-c2c(N)n(CCc3ccccc3)c3nc4ccccc4nc23)nc2ccccc21	–	–	94	–	–
CCOC(=O)N1CCN(Cc2ccc(O)c3ncccc23)CC1	–	–	82	·	–
Oc1ccc(CN2CCC(Cc3ccccc3)CC2)c2cccnc12	·	–	112	·	–
S=C1NC2(CCCCC2)NN1c1ccccc1	–	–	78	–	–
O=C(Nc1nnc(-c2ccco2)o1)c1ccc(Cl)cc1	–	–	102	–	–
CCCCN(C(=O)c1cccc(S(=O)(=O)N2CCCCC2)c1)C1CCS(=O)(=O)C1 (configuration not stated)	–	–	–	–	–
Cc1ccc(C)c(S(=O)(=O)N2CCN(Cc3ccc(O)c4ncccc34)CC2)c1	87	–	110	91	–
SMILES	Beta cell apopt	Jurkat NFkB inh	Calb FLC	Shn3 3UTR inh	697 NFkB inh
COc1cccc(C2=CC(=O)C[C@H](c3ccc4c(c3)OCO4)C2)c1	–	–	·	–	–
CCc1cccc(NC(=O)Cn2c(=O)c3cccn3c3ccccc32)c1	–	–	–	–	–
CC1(C)CC(=O)C=C(c2ccccc2-c2ccc(S(C)(=O)=O)cc2)C1=O	·	·	·	–	·
CCCCC[C@H]1CN(CCCC)C(=O)[C@@H]1CC(=O)NCc1ccccc1	–	–	–	–	–
COc1ccccc1C(=O)Nn1c(C)nc2ccccc2c1=O	–	–	–	–	–
CCN(CC)CCNC(=O)c1ccc(NC(=O)c2cn(-c3ccccc3)nc2-c2cccs2)cc1	78.5	–	–	–	–
CCC(=O)Nc1ccc(NC(=O)CSc2nnnn2C2CCCC2)cc1C	·	–	–	–	–
COC(=O)c1sc(NC(=O)C2c3ccccc3Oc3ccccc32)c(C(=O)OC)c1C	116	–	–	–	–
CC(=O)NC(C)c1cc(Cl)c2cccnc2c1O (configuration not stated)	92	–	·	–	–
CCCCCc1ccc(-c2cn(CN3C(=O)c4ccccc4C3=O)nn2)cc1	96	–	–	–	–
Cc1nc2ccc(NS(=O)(=O)c3ccc4c(c3)OCCO4)cc2s1	123	–	–	–	–
CCc1c(O)nc(SCC(=O)Nc2ccccc2)n(-c2ccccc2C)c1=O	·	·	·	–	·
CCOC(=O)C1CC(CN2C(=O)c3ccccc3C2=O)OC1=O (configuration not stated)	·	·	·	–	·
O=C(NCCc1ccccn1)c1cncc(Br)c1	–	–	–	–	–
Nc1nsc2ccccc12	–	–	87	–	–
O=C(C1CCN(S(=O)(=O)c2ccccc2F)CC1)N1CCc2ccccc2C1	–	–	–	–	–
O=C(Cn1c2ccc(F)cc2c2nc3n(c(=O)c21)CCS3)Nc1ccc(Cl)cc1F	–	–	–	–	–
O=C(/C=C/c1ccco1)Oc1cc(Br)cc(/C=N/NC(=O)c2ccccc2O)c1	–	·	90	94	·
COC(=O)C1=C(C)N(Cc2ccccc2)C(=NCc2cccc(C(F)(F)F)c2)N[C@H]1c1cccc(F)c1	111	–	?	–	–
Fc1ccc2nc(Nc3nc4c(F)cc(F)cc4s3)sc2c1	90	·	–	–	·
Cc1cc([N+](=O)[O-])nn1Cc1ccc(C(=O)N/N=C/c2ccc(O)cc2O)cc1	97.7	–	–	–	–
COc1ccc(OC)c(C(c2nnnn2Cc2ccccc2)N2CCN(C3CCCCC3)CC2)c1 (configuration not stated)	–	–	–	90	–
CCN1CCc2c(sc(NC(=O)c3cc4ccccc4cc3OC)c2C(N)=O)C1	–	–	·	–	–
COc1ccccc1-c1cc(C(F)(F)F)nc(S(=O)(=O)CCCC(=O)N2CCCCC2C)n1 (configuration not stated)	–	–	–	97	–
COc1cc(OC)c(NC(=O)CC2SC(N)=NC2=O)cc1Cl (configuration not stated)	·	·	·	–	·
O=C(Nc1nonc1NC(=O)c1cccs1)c1cccs1	–	–	85	–	–
CCOC(=O)C(N)CSC1CC(=O)N(CCc2ccccc2)C1=O (configuration not stated)	–	–	–	–	–
O=C(N/N=C/c1ccc(O)c(O)c1)c1ccc(CSc2cccc3cccnc23)cc1	–	–	–	–	–
COc1ccc(-n2nc(C(=O)NCC(=O)N3CCCC3)c3ccccc3c2=O)c(OC)c1	–	–	–	–	–
COc1cccc(C2C(C(=O)c3cc4ccccc4o3)=C(O)C(=O)N2c2cc(C)on2)c1OC (configuration not stated)	–	–	78	–	–
